Experimental findings from PubChem BioAssay (EPA / NIEHS) are described below.

Holding throughout (conditions): mRNA level, 48 h; actives raise or lower the signal
Read-out in assay [1]: Glutathione S-Transferase (GSTA2), GSTA2 (gene 2939)
Nature of the assay: LTEA_HepaRG_GSTA2: Life Technologies and Expression Analysis (LTEA) Assay for Glutathione S-Transferase (GSTA2) using HepaRG (AID 2283497). In short, it runs like this: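 GSTA2 transcript levels came from Fluidigm TaqMan qRT-PCR normalized to three housekeeping genes, fitted in both directions against DMSO. HepaRG cultures received chemicals for 48 h in serum-free induction medium (0.5% DMSO), 8 half-log concentrations up to 100 uM, duplicate.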

Read-out in assay [2]: Glutamate-cysteine ligase catalytic (GCLC), GCLC (gene 2729)
Nature of the assay: LTEA_HepaRG_GCLC: Life Technologies and Expression Analysis (LTEA) Assay for Glutamate-cysteine ligase catalytic (GCLC) using HepaRG (AID 2283498). In short, it runs like this:
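Expression by TaqMan qRT-PCR, normalized to three housekeeping genes (ACTB, GAPDH, POLR2A), with up- or down-regulation fitted against DMSO. HepaRG cells dosed in duplicate for 48 h with 8 half-log concentrations up to 100 uM, vehicle 0.5% DMSO.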

Read-out in assay [3]: growth arrest and DNA damage 45 (GADD45G), GADD45G (gene 10912)
Nature of the assay: LTEA_HepaRG_GADD45G: Life Technologies and Expression Analysis (LTEA) Assay for growth arrest and DNA damage 45 (GADD45G) using HepaRG (AID 2283499). In short, it runs like this: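 Concentration-response in HepaRG: 48 h dosing, 0.5% DMSO, highest level 100 uM. GADD45G expression by qRT-PCR, normalised to endogenous controls; bidirectional fit to DMSO.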

Read-out in assay [4]: Glutamate-cysteine ligase regulatory (GCLM), GCLM (gene 2730)
Nature of the assay: LTEA_HepaRG_GCLM: Life Technologies and Expression Analysis (LTEA) Assay for Glutamate-cysteine ligase regulatory (GCLM) using HepaRG (AID 2283500). In short, it runs like this: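 In this multiplexed HepaRG gene-expression assay, GCLM mRNA change after 48 h treatment (8 concentrations, max 100 uM) was scored against DMSO by bidirectional curve fitting.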

Read-out in assay [5]: Glutathione S-transferase M3 (GSTM3), GSTM3 (gene 2947)
Nature of the assay: LTEA_HepaRG_GSTM3: Life Technologies and Expression Analysis (LTEA) Assay for Glutathione S-transferase M3 (GSTM3) using HepaRG (AID 2283501). In short, it runs like this:
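Expression of GSTM3 is determined by qRT-PCR in human liver HepaRG cells treated 48 h with an 8-point half-log range from 100 uM in 0.5% DMSO.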

Read-out in assay [6]: Heat shock 70 kDa protein 1 (HSPA1A), gene 3303
Nature of the assay: LTEA_HepaRG_HSPA1A: Life Technologies and Expression Analysis (LTEA) Assay for Heat shock 70 kDa protein 1 (HSPA1A) using HepaRG (AID 2283502). In short, it runs like this:
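An oxidative-stress marker readout: HepaRG cells treated 48 h in duplicate with an eight-point series (highest 100 uM) had HSPA1A mRNA quantified by TaqMan qRT-PCR. Activity was fitted in both directions using 0.5% DMSO as baseline.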

Read-out in assay [7]: Hypoxia-inducible factor 1-alpha (Homo sapiens) (UniProt Q16665)
Briefly: LTEA_HepaRG_HIF1A: Life Technologies and Expression Analysis (LTEA) Assay for Hypoxia-inducible factor 1 (HIF1A) Trancription factor using HepaRG (AID 2283503).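 Also: HIF1A transcript by TaqMan qRT-PCR normalized to ACTB GAPDH and POLR2A.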 In short, it runs like this:
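Gain- or loss-of-signal HIF1A mRNA changes are fitted against a DMSO baseline. HepaRG cultures receive eight concentrations, highest 100 uM, for 48 h in serum-free induction medium with 0.5% DMSO.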

Read-out in assay [8]: 3-Hydroxy-3-Methylglutaryl-CoA Synthase 2 (HMGCS2), HMGCS2 (gene 3158)
Briefly: LTEA_HepaRG_HMGCS2: Life Technologies and Expression Analysis (LTEA) Assay for 3-Hydroxy-3-Methylglutaryl-CoA Synthase 2 (HMGCS2) using HepaRG (AID 2283504). In short, it runs like this:
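This steatosis marker was read as HMGCS2 mRNA change in HepaRG cells treated 48 h with up to 100 uM chemical. Normalisation used housekeeping genes; activity in either direction was fitted relative to 0.5% DMSO vehicle.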

Read-out in assay [9]: Insulin Like Growth Factor 1 (IGF1), IGF1 (gene 3479)
Nature of the assay: LTEA_HepaRG_IGF1: Life Technologies and Expression Analysis (LTEA) Assay for Insulin Like Growth Factor 1 (IGF1) using HepaRG (AID 2283506). In short, it runs like this:
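Endpoint: IGF1 mRNA change by qRT-PCR, housekeeping-normalized, fitted bidirectionally relative to 0.5% DMSO vehicle. Human HepaRG cells were treated 48 h in serum-free induction medium, eight half-log concentrations topping at 100 uM.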

Read-out in assay [10]: Intercellular Adhesion Molecule 1 (ICAM1), ICAM1 (gene 3383)
Nature of the assay: LTEA_HepaRG_ICAM1: Life Technologies and Expression Analysis (LTEA) Assay for Intercellular Adhesion Molecule 1 (ICAM1) using HepaRG (AID 2283507). In short, it runs like this: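 Using the human liver line HepaRG, compounds are tested in duplicate over 48 h at concentrations up to 100 uM. Expression is determined by TaqMan qRT-PCR, normalized to endogenous controls, and analysed relative to 0.5% DMSO vehicle.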

Read-out in assay [11]: Insulin-like growth factor-binding protein 1 (IGFBP1), IGFBP1 (gene 3484)
Briefly: LTEA_HepaRG_IGFBP1: Life Technologies and Expression Analysis (LTEA) Assay for Insulin-like growth factor-binding protein 1 (IGFBP1) using HepaRG (AID 2283508). In short, it runs like this: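 HepaRG, 48 h, 8 conc. (max 100 uM, half-log), duplicates, 0.5% DMSO. Readout: TaqMan qRT-PCR, ACTB/GAPDH/POLR2A normalisation. Fit: bidirectional vs DMSO.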

Read-out in assay [12]: Interleukin 6 (IL6), IL6 (gene 3569)
Briefly: LTEA_HepaRG_IL6: Life Technologies and Expression Analysis (LTEA) Assay for Interleukin 6 (IL6) using HepaRG (AID 2283509). In short, it runs like this:
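Transcript levels, normalized to three housekeeping genes, were quantified by qRT-PCR after 48 h chemical treatment of HepaRG cells. Eight-point half-log series from 100 uM in 0.5% DMSO, duplicates. Fitted both directions against DMSO baseline.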

Read-out in assay [13]: Interleukin 6 Receptor (IL6R), IL6R (gene 3570)
Briefly: LTEA_HepaRG_IL6R: Life Technologies and Expression Analysis (LTEA) Assay for Interleukin 6 Receptor (IL6R) using HepaRG (AID 2283510).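 As to AC50: differentiated human HepaRG liver cells in serum-free induction medium.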 In short, it runs like this: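 In this HepaRG screen, test chemicals act on cells for 48 h at up to 100 uM (eight half-log points, duplicate wells). IL6R expression is quantified by qRT-PCR after normalization to ACTB, GAPDH and POLR2A, with DMSO as baseline.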

Read-out in assay [14]: Keratin 19 (KRT19), KRT19 (gene 3880)
Briefly: LTEA_HepaRG_KRT19: Life Technologies and Expression Analysis (LTEA) Assay for Keratin 19 (KRT19) using HepaRG (AID 2283512). In short, it runs like this:
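Readout is qRT-PCR of KRT19 mRNA, normalized to ACTB, GAPDH and POLR2A, from HepaRG cells treated 48 h with eight-point half-log dilutions topping at 100 uM. Activity in either direction is scored relative to 0.5% DMSO vehicle.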

Read-out in assay [15]: JUN Transcription Factor, JUN (gene 3725)
Nature of the assay: LTEA_HepaRG_JUN: Life Technologies and Expression Analysis (LTEA) Assay for JUN Transcription Factor using HepaRG (AID 2283513). In short, it runs like this:
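Gene-expression endpoint: JUN mRNA (qRT-PCR, normalized to three reference genes) in HepaRG cultures treated 48 h with chemicals, duplicate wells, 100 uM maximum with half-log dilutions; bidirectional fitting relative to 0.5% DMSO.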

Read-out in assay [16]: Lipase C (LIPC), LIPC (gene 3990)
Briefly: LTEA_HepaRG_LIPC: Life Technologies and Expression Analysis (LTEA) Assay for Lipase C (LIPC) using HepaRG (AID 2283514). In short, it runs like this:
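LIPC expression was quantified by qRT-PCR against three housekeeping genes (ACTB, GAPDH, POLR2A). Differentiated human HepaRG cells received eight half-log doses (top 100 uM, 0.5% DMSO) in duplicate for 48 h; fitting bidirectional relative to DMSO.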

Read-out in assay [17]: Cytochrome P450 4A22 (Homo sapiens) (UniProt Q5TCH4)
Nature of the assay: LTEA_HepaRG_CYP4A22: Life Technologies and Expression Analysis (LTEA) Assay for Cytochrome P450 4A22 (CYP4A22) using HepaRG (AID 2283495). In short, it runs like this:
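Concentration-response (8 points, max 100 uM, 0.5% DMSO) in human HepaRG liver cells after 48 h exposure. CYP4A22 mRNA by TaqMan qRT-PCR with housekeeping-gene normalization.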

Read-out in assay [18]: Cytochrome P450 7A1 (Homo sapiens) (UniProt P22680)
Briefly: LTEA_HepaRG_CYP7A1: Life Technologies and Expression Analysis (LTEA) Assay for Cytochrome P450 7A1 (CYP7A1) using HepaRG (AID 2283496). In short, it runs like this: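 Using 0.5% DMSO as vehicle and baseline, chemicals were tested in duplicate over an 8-point range from 100 uM on HepaRG cells for 48 h; qRT-PCR signals were normalised to ACTB, GAPDH and POLR2A.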

The term AC50 denotes the concentration giving half of the maximal activity seen.

Activity calls are given as the source filed them. The calls were made as follows: active = hit-call score of the fitted dose curve at least 0.9, where 1 is the maximum; inactive = score below 0.9.

Chain of Hypoxia-inducible factor 1-alpha (Homo sapiens) (Q16665 whole entry, looked up): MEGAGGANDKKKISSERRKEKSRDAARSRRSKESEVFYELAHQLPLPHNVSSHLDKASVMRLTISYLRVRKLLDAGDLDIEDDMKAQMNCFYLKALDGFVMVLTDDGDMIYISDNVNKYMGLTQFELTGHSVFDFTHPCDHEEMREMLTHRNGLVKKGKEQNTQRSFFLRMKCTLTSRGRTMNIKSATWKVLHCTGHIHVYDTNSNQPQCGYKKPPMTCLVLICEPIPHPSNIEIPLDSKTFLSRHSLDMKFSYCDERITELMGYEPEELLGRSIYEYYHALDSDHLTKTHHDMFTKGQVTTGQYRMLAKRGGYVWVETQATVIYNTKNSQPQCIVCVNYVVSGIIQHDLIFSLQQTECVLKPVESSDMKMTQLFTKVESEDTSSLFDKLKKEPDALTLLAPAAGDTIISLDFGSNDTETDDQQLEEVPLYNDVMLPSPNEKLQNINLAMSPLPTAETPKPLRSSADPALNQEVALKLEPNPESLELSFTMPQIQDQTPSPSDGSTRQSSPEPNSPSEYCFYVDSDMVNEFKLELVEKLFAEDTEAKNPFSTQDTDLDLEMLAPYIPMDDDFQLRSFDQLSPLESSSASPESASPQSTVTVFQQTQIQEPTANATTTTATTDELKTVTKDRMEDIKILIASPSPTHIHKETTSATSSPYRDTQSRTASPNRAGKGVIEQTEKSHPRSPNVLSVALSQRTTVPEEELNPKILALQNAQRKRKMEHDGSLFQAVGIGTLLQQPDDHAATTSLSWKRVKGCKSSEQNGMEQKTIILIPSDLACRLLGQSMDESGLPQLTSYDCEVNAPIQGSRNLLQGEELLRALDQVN

Take `OCCO`: the outcome in [1], in assay [2], in assay [3], in [4], in assay [5] and in assay [6] was inactive. Further, the outcome in assay [7], in [8], in [9], in assay [10], in [11] and in [12] was inactive. Further, the call in assay [13], in assay [14], in assay [15] and in assay [16] was inactive.

As for `Cc1c2ccccc2c(C)c2c1ccc1ccccc12`, the AC50 in [17] is 51.9 µM (active); in [18], 65.9 µM (active); in [1], 39.4 µM (active); in assay [4], 50 µM (active); in [7], 90.9 µM (active); in [8], 52.5 µM (active). The AC50 in assay [10] was 82.1 µM (active); in [11], 70.3 µM (active); in assay [13] it was 13.5 µM (active); in [14], 13.3 µM (active); in [16], 30.6 µM (active). For the same compound, the compound was classed as inactive in assay [2] and in assay [15].

Turning to `CC(C)(C)c1cc(/C=C2\SC(N)=NC2=O)cc(C(C)(C)C)c1O`, the result in [17], in [4], in [5], in assay [6], in assay [13] and in assay [14] was inactive. Further, in assay [16], the outcome was inactive. For the same compound, the AC50 in [18] is 25.2 µM (active); in [1], 91.4 µM (active); in assay [2] it was 14.5 µM (active); in assay [7] it was 68.8 µM (active); in assay [8] it was 50 µM (active); in assay [9], 93.3 µM (active). The AC50 in assay [10] was 29.9 µM (active); in [11] it was 85.1 µM (active); in assay [12], 29.8 µM (active); in assay [15], 66.6 µM (active).
